PubChem BioAssay AID1159580 (chemical genetic matrix, 2015)
Values joined by “and” are separate entries in the source; they are usually repeats but may differ in a detail not shown here. Identical values can stand only once. Out of some 5,500 compounds screened, about 2,000 (36%) were called active. About 18% were inconclusive and are not listed. Cut-off read from the data, not from the text of the source: active = normalized growth mostly below about 0.91 (no sharp cut-off); inconclusive = no clear call, values can overlap the other calls; inactive = mostly above about 0.92. The list shows a part of the results.

Assay: chemical genetic growth profiling, strain panel (AID 1159580);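 note: tested at 20 µM; growth read once vehicle control cultures reached saturation at 30 °C; 1 = growth at the plate median or of vehicle wells; lower values mean less growth of the strain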
Conditions: S. cerevisiae deletion strains, growth OD

Measured: normalized growth

COC1=C(OC)C(=O)C(C/C=C(\C)CC/C=C(\C)CC/C=C(\C)CC/C=C(/C)CC/C=C(\C)CC/C=C(\C)CC/C=C(\C)CC/C=C(\C)CC/C=C(\C)CCC=C(C)C)=C(C)C1=O
inactive: locus YAL013W, strain DEP1, hits give low values 0.999 | locus YAL021C, strain ccr4, hits give low values 0.983 | locus YAL026C, strain drs2, hits give low values 0.97 | locus YAL030W, strain snc1, hits give low values 0.989 | locus YBL061C, strain skt5, hits give low values 0.996 | locus YBR009C, strain hhf1, hits give low values 1.01 | locus YBR021W, strain FUR4, hits give low values 1.07 | locus YBR023C, strain chs3, hits give low values 0.978 | locus YBR171W, strain sec66, hits give low values 0.973 | locus YBR229C, strain ROT2, hits give low values 0.959 | locus YBR231C, strain swc5, hits give low values 0.974 | locus YBR279W, strain paf1, hits give low values 0.989 | locus YCL011C, strain gbp2, hits give low values 0.96 | locus YCL016C, strain dcc1, hits give low values 0.994 | locus YCL029C, strain bik1, hits give low values 0.969 | locus YCL069W, strain vba3, hits give low values 0.972 | locus YCR088W, strain abp1, hits give low values 0.972 | locus YDL005C, strain med2, hits give low values 0.977 | locus YDL035C, strain GPR1, hits give low values 1.03 | locus YDL040C, strain nat1, hits give low values 0.983 | locus YDL074C, strain BRE1, hits give low values 1.11 | locus YDL101C, strain DUN1, hits give low values 0.982 | locus YDL134C, strain PPH21, hits give low values 1.01 | locus YDL185W, strain tfp1, hits give low values 0.991 | locus YDL192W, strain arf1, hits give low values 1.02 | locus YDR001C, strain nth1, hits give low values 0.989 | locus YDR069C, strain doa4, hits give low values 0.96 | locus YDR101C, strain arx1, hits give low values 1.02 | locus YDR137W, strain rgp1, hits give low values 0.983 | locus YDR159W, strain sac3, hits give low values 0.963 | locus YDR162C, strain NBP2, hits give low values 0.972 | locus YDR195W, strain ref2 0.963 | locus YDR297W, strain sur2, hits give low values 0.975 | locus YDR318W, strain mcm21, hits give low values 0.984 | locus YDR334W, strain swr1, hits give low values 0.969 | locus YDR335W, strain msn5, hits give low values 0.974 | locus YDR388W, hits give low values 1 | locus YDR392W, strain spt3, hits give low values 0.967 | locus YDR502C, strain sam2, hits give low values 0.989 | locus YEL003W, strain gim4, hits give low values 0.983 | locus YEL037C, strain rad23, hits give low values 0.981 | locus YEL061C, strain CIN8 (second series), hits give low values 0.941 | locus YEL061C, strain CIN8, hits give low values 1.01 | locus YER015W, strain faa2, hits give low values 0.979 | locus YER016W, strain bim1, hits give low values 0.978 | locus YER110C, hits give low values 0.983 | locus YER111C, strain swi4, hits give low values 0.958 | locus YER155C, strain BEM2 (second series), hits give low values 0.982 | locus YER155C, strain BEM2, hits give low values 1 | locus YER167W, strain BCK2, hits give low values 1 | locus YFR010W, strain ubp6, hits give low values 0.964 | locus YGL078C, strain dbp3, hits give low values 1.01 | locus YGL086W, strain mad1, hits give low values 1.04 | locus YGL167C, strain pmr1, hits give low values 0.981 | locus YGL173C, strain kem1, hits give low values 0.982 | locus YGL227W, strain vid30, hits give low values 0.96 | locus YGL240W, strain doc1, hits give low values 0.974 | locus YGL248W, strain PDE1, hits give low values 0.999 | locus YGL253W, strain hxk2, hits give low values 0.988 | locus YGR078C, strain PAC10, hits give low values 0.996 | locus YGR135W, strain pre9, hits give low values 1 | locus YGR252W, strain gcn5, hits give low values 1.02 | locus YHR013C, strain ard1, hits give low values 0.957 | locus YHR027C, strain rpn1, hits give low values 0.968 | locus YHR030C, strain SLT2, hits give low values 1.02 and 1.01 | locus YHR079C, strain IRE1 (second series), hits give low values 0.986 | locus YHR079C, strain IRE1, hits give low values 1.02 | locus YHR094C, strain hxt1, hits give low values 0.999 | locus YHR129C, strain ARP1, hits give low values 1.01 | locus YHR142W, strain chs7, hits give low values 0.972 | locus YHR200W, strain rpn10, hits give low values 0.976 | locus YIL066C, strain RNR3, hits give low values 1.01 | locus YIL073C, strain SPO22, hits give low values 1.03 | locus YIL125W, strain kgd1, hits give low values 0.998 | locus YIR030C, strain dcg1, hits give low values 0.995 | locus YJL092W, strain hpr5, hits give low values 0.958 | locus YJL095W, strain BCK1 (second series), hits give low values 0.973 | locus YJL095W, strain BCK1, hits give low values 1.01 and 0.989 | locus YJL115W, strain asf1, hits give low values 0.969 | locus YJL129C, strain trk1, hits give low values 0.979 | locus YJL134W, strain LCB3, hits give low values 0.991 | locus YJL154C, strain vps35, hits give low values 0.976 | locus YJL164C, strain tpk1, hits give low values 0.999 | locus YJL166W, strain qcr8, hits give low values 0.978 | locus YJL168C, strain set2, hits give low values 0.994 | locus YJL187C, strain SWE1 (second series), hits give low values 0.985 | locus YJL187C, strain SWE1, hits give low values 0.984
